About 79,000 compounds went through this panel and 15% of them were active in at least one assay; those are over-represented in the sample as a whole. No stated cut-off is given here; in the data, active means growth inhibition above about 70%; inactive means the rest.
What was measured:
[1] = NCI Yeast Anticancer Drug Screen. Data for the rad50 strain (AID 155);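 further: 0% = growth of vehicle-only cultures of the same strain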; details: S. cerevisiae rad50 strain growth inhibition; at 50.0 µM; active compounds read high
Method in brief: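 Cells are treated with compound, grown, and their growth is then scored against vehicle-only cultures of the same repair-deficient yeast strain.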

[2] = NCI Yeast Anticancer Drug Screen. Data for the mec2-1 strain (AID 157); details: S. cerevisiae mec2-1 strain, at 50.0 µM, active compounds read high
Method in brief: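 Test agents were screened against the mec2-1 yeast strain, with defined DNA repair or cell cycle alteration. Growth was scored as inhibition against vehicle-only controls.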

[3] = NCI Yeast Anticancer Drug Screen. Data for the sgs1 mgt1 strain (AID 161);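 further: 0% = growth of cultures given vehicle only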; details: S. cerevisiae sgs1 mgt1 strain, at 50.0 µM, active compounds read high
Method in brief: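 Genetically altered yeast, compound exposure, growth inhibition relative to vehicle.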

[4] = NCI Yeast Anticancer Drug Screen. Data for the cln2 rad14 strain (AID 165);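 further: 0% = growth equal to vehicle treated cultures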; details: S. cerevisiae cln2 rad14 strain, at 50.0 µM, active compounds read high
Method in brief: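 Growth of compound-exposed yeast (cln2 rad14 genotype) measured and expressed as inhibition relative to vehicle.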

[5] = NCI Yeast Anticancer Drug Screen. Data for the bub3 strain (AID 167); details: S. cerevisiae bub3 mutant strain, at 50.0 µM, active compounds read high
Method in brief: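 Part of a panel of yeast mutants defective in DNA damage repair or cell cycle regulation. Each strain is grown with compound, and inhibition is calculated relative to solvent-treated cultures.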

[6] = NCI Yeast Anticancer Drug Screen. Data for the mlh1 rad18 strain (AID 175); details: S. cerevisiae mlh1 rad18 strain growth inhibition; at 50.0 µM; active compounds read high
Method in brief: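 In this whole-cell yeast screen, a strain with altered DNA damage repair is challenged with compound, and its growth is measured against matched vehicle-treated controls.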

Measured: growth inhibition

O=C(N/N=C1\CCc2ccccc2C1)N/N=C1\CCc2ccccc2C1
inactive: [1] 20.4% | [2] 17.1% | [3] 11.7% | [4] -5.85% | [5] -18.9% | [6] 9.6%

CC(C)(C)/C(=N\[N+](C)(C)C)c1ccccc1
inactive: [1] 7.85% | [2] 6.4% | [3] 0.4% | [4] -1.3% | [5] 6.8% | [6] 10.6%

COC1CC(OC2CCC3(C)C(=CCC4C3C(OC(C)=O)C(OC(=O)CC(C)C)C3(C)C(C(C)=O)CCC43O)C2)OC(C)C1OC1CC(OC)C(OC2CC(OC)C(OC3OC(C)C(OC4OC(CO)C(O)C(O)C4O)C(OC)C3O)C(C)O2)C(C)O1 (stereo unspecified)
inactive: [1] 2.4% | [2] 5.2% | [3] 16.4% | [4] 21.6% | [5] -7.45% | [6] -38.4%

Cc1ccc(C(=O)Nc2ccc(CP(=O)(O)O)cc2CP(=O)(O)O)cc1NC(=O)Nc1cc(C(=O)Nc2ccc(CP(=O)(O)O)cc2CP(=O)(O)O)ccc1C
inactive: [1] -10.8% | [2] -5.45% | [3] -12.1% | [4] -0.25% | [5] 0.4% | [6] 9.65%

CSCCC(Nc1ncnc2nc[nH]c12)C(=O)O (stereo unspecified)
inactive: [1] -9.7% | [2] 3.05% | [3] 3.6% | [4] -12.7% | [5] 0.9% | [6] -9.5%

Cc1cc(S(=O)(=O)Nc2n[nH]c(-c3ccc(Cl)cc3)n2)c(SSc2cc(Cl)c(C)cc2S(=O)(=O)Nc2n[nH]c(-c3ccc(Cl)cc3)n2)cc1Cl
inactive: [1] 34.5% | [2] 15.2% | [3] 27.8% | [4] 34.7% | [5] 30.6% | [6] 32.2%

Cc1cccc2c1-c1c(C)cccc1C(Cl)S(=O)(=O)C2 (stereo unspecified)
inactive: [1] 1.25% | [2] -4.6% | [3] -9.05% | [4] 4.55% | [5] 6.85% | [6] -1.65%

C=C1CC2(CC(c3ccccc3Cl)OC(c3ccccc3Cl)C2)OC1=O (stereo unspecified)
inactive: [1] 27.2% | [2] 47.2% | [3] 23.2% | [4] 33.2% | [5] 20.7% | [6] 18.8%

c1ccc2c(c1)C1c3ccccc3C2C2OC12 (stereo unspecified)
inactive: [1] 14.2% | [2] 1.5% | [3] -4% | [4] -2.9% | [5] -10.1% | [6] 34.4%

O=C(NC(c1ccccc1)c1cccs1)c1cccs1 (stereo unspecified)
inactive: [1] -2.95% | [2] -4.45% | [3] 1.05% | [4] -38.4% | [5] 30.1% | [6] 3.95%

NC(CCCCNC(=O)OCc1ccccc1)C(=O)OCc1ccccc1 (stereo unspecified)
inactive: [1] -15.2% | [2] -20.4% | [3] -9.7% | [4] 15.6% | [5] -0.75% | [6] -18.5%

CC(=O)Nc1cc(C)ccn1
inactive: [1] 1.2% | [2] 0.6% | [3] 10.6% | [4] -35% | [5] -2.95% | [6] 19.4%

CCCC[n+]1cccc(C(=O)c2ccccc2)c1
inactive: [1] 15.7% | [2] -6.6% | [3] 0.7% | [4] 2.75% | [5] 2.35% | [6] 8.85%

O=S(O)CCCCCSSSCCCCCS(=O)O
inactive: [1] 8.2% | [2] 8.8% | [3] -2.8% | [4] -10.4% | [5] 9.05% | [6] 44.7%

O=c1cccccc1Cl
inactive: [1] 14.8% | [2] -41.6% | [3] 20.9% | [4] 5.6% | [5] 40.8% | [6] 11.6%

N/N=C1/C(=N/O)CCc2nonc21
inactive: [1] 6.15% | [2] 6.5% | [3] 3.5% | [4] -8.3% | [5] -7.45% | [6] -27.1%

O=C(COc1cccc(C(=O)O)c1)Nc1ccccc1
inactive: [1] 3.5% | [2] 7.9% | [3] 12.4% | [4] -1.4% | [5] 50.8% | [6] 8%

O=P1(O)c2ccccc2CCc2ccccc21
inactive: [1] 10.1% | [2] -14.6% | [3] 3.7% | [4] 29.8% | [5] -11% | [6] 3.4%

CCCNC(C)=O
inactive: [1] 12.2% | [2] -26.1% | [3] -24.9% | [4] -27.1% | [5] -8.55% | [6] -1.25%

CC(=O)NNc1nc(C)c(C(/C=C/c2ccc([N+](=O)[O-])cc2)=N/N)s1
inactive: [1] 22.4% | [2] 9.2% | [3] 3.85% | [4] 17.4% | [5] -0.4% | [6] -12.4%

CC1(C=O)CCCC2(C)[C@@H]1CCC13CC(CC[C@H]12)C(C(=O)O)C3 (stereo partly specified)
inactive: [1] 28.9% | [2] 30.6% | [3] 22.6% | [4] 14.3% | [5] 26.8% | [6] 16.7%

Cc1cc(C23OC4COC(C)(C)OC4C2OC(C)(C)O3)nc2ccccc12 (stereo unspecified)
inactive: [1] -1.35% | [2] 13.6% | [3] 18.6% | [4] -22.1% | [5] 13.1% | [6] 23.6%

CCN(CC)c1c(C)nnn1C1OC(COC(C)=O)C(OC(C)=O)C(OC(C)=O)C1OC(C)=O (stereo unspecified)
inactive: [1] -0.8% | [2] -10.9% | [3] -19.9% | [4] 3.15% | [5] 11.8% | [6] -12%

COc1cc(CC2COC(=O)[C@@H]2Cc2ccc(O)c(OC)c2)ccc1O (stereo partly specified)
inactive: [1] -29.7% | [2] -18.9% | [3] -23.4% | [4] 1.25% | [5] 6.55% | [6] 3.1%

CCCCCCC(O)CC[C@H]1CCC[C@@H](C)N1 (stereo partly specified)
inactive: [1] 46% | [2] 26.3% | [3] 39.5% | [4] 38.9% | [5] 45.5% | [6] 38.5%

CCSc1nc(N)c2c(-c3ccc(OC)c(OC)c3)c3c(nc2n1)CCCC3
inactive: [1] -32.6% | [2] -17.2% | [3] -39.5% | [4] -3.35% | [5] -15.8% | [6] -25.4%

CN1CCN(C2=NCCO2)CC1
inactive: [1] 6.4% | [2] 22.1% | [3] 32.3% | [4] 32% | [5] 12.8% | [6] 20.2%

C/C=N\n1c(C)c(C#N)c(C#N)c1N
inactive: [1] 8.6% | [2] 10.2% | [3] -23.6% | [4] -14.1% | [5] -21.7% | [6] -35.5%

O=C(NC1CCCCC1)c1ccccc1Cl
inactive: [1] 23.6% | [2] -9.75% | [3] -15.3% | [4] 24.2% | [5] -10.2% | [6] 10.3%

NC(C(=O)O)C(F)(F)C(=O)O (stereo unspecified)
inactive: [1] 2.45% | [2] -18.7% | [3] -2.7% | [4] -33.1% | [5] -7.3% | [6] -1.15%

NNC(=S)N/N=C(\CCCC(=O)NCCc1ccccc1)CC(=O)c1ccccc1
inactive: [1] -3.6% | [2] 12.8% | [3] -21.3% | [4] 18.1% | [5] 8.15% | [6] 8.8%

c1c2c(cc3c1OCN(C1CC1)C3)OCN(C1CC1)C2
inactive: [1] 0.7% | [2] 5.6% | [3] 10% | [4] -19.2% | [5] -13.8% | [6] -3.35%

CC(=O)SC12CCCN1C(=O)C1(SC(C)=O)CCCN1C2=O (stereo unspecified)
inactive: [1] 40.5% | [2] 26.4% | [3] 45.2% | [4] -28.9% | [5] 3.3% | [6] 37%

CC(=O)NC(Cc1ccccc1)/C(C)=N\O (stereo unspecified)
inactive: [1] -3.15% | [2] -2.05% | [3] -2.65% | [4] -15.2% | [5] 5.25% | [6] 4.8%

Cc1cc(=O)oc2c(CNC(Cc3ccccc3)C(=O)O)c(O)ccc12 (stereo unspecified)
inactive: [1] -39.4% | [2] -40.6% | [3] -24.3% | [4] -21.1% | [5] -22.1% | [6] -69%

COc1c(OC(C)=O)c(OC(C)=O)cc2c1-c1ccc(OC)c(=O)cc1C(NC(C)=O)CC2 (stereo unspecified)
inactive: [1] 1.65% | [2] -1.35% | [3] 15.8% | [4] 1.35% | [5] -33.3% | [6] 8.35%

CCOC(=O)C(=O)Nc1ccccc1OCC
inactive: [1] 3.3% | [2] 11.2% | [3] -11.2% | [4] -27.7% | [5] 0.9% | [6] 4.2%

COc1cccc(C(=O)NCCNCCNC(=O)c2cccc(OC)c2OC)c1OC
inactive: [1] -0.8% | [2] 0.7% | [3] -3.95% | [4] -6.6% | [5] -1.75% | [6] -2.35%

COC(=O)C(=O)C(C(=O)C=C(C)C)C(=O)C(=O)Nc1cc(C(F)(F)F)ccc1Cl (stereo unspecified)
inactive: [1] -3% | [2] -1.4% | [3] 6% | [4] -57.1% | [5] 1.15% | [6] -10.8%

Cc1ccccc1N=Nc1c(-c2ccccc2)nn(C(=O)CC(=O)Nc2cccc(Cl)c2)c1-c1ccccc1
inactive: [1] 60.9% | [2] 21.6% | [3] 55.5% | [4] 34.3% | [5] 68% | [6] 41.5%

Nc1cc([N+](=O)[O-])ccc1N1C(=O)CCCC1=O
inactive: [1] -15.2% | [2] -4.95% | [3] -10.1% | [4] -5.8% | [5] 5.85% | [6] 12.4%

Reference: PubChem BioAssay (NCI)
